# In ChEMBL document CHEMBL3433997, “St. Jude Leishmania screening dataset” (2016):
# Experiments:
# Type in all cases: functional
# [1] = target: Solute carrier family 2, facilitated glucose transporter member 1 (Homo sapiens) (UniProt P11166); assay: ST_JUDE_LEISH: Cytotoxicity at 2uM final concentration against transgenic Leishmania Mexicana promastigotes LmGLUT1 that are glucose transport deficient and complemented with the human glucose transporter GLUT1. Activity is measured by DNA content using SYBR green in vitro
# [2] = target: Hexose transporter 1 (Plasmodium falciparum) (UniProt O97467); assay: ST_JUDE_LEISH: Cytotoxicity at 2uM final concentration against transgenic Leishmania Mexicana promastigotes LmPfHT that are glucose transport deficient and complemented with the Plasmodium falciparum hexose transporter. Activity is measured by DNA content using SYBR green in vitro
# [3] = target: Glucose transporter (Leishmania mexicana) (UniProt O61059); assay: ST_JUDE_LEISH: Cytotoxicity at 2uM final concentration against transgenic Leishmania Mexicana promastigotes LmGT2 that are glucose transport deficient and complemented with the L. Mexicana glucose transporter 2. Activity is measured by DNA content using SYBR green in vitro
# Chain of Solute carrier family 2, facilitated glucose transporter member 1 (Homo sapiens) (P11166 whole entry): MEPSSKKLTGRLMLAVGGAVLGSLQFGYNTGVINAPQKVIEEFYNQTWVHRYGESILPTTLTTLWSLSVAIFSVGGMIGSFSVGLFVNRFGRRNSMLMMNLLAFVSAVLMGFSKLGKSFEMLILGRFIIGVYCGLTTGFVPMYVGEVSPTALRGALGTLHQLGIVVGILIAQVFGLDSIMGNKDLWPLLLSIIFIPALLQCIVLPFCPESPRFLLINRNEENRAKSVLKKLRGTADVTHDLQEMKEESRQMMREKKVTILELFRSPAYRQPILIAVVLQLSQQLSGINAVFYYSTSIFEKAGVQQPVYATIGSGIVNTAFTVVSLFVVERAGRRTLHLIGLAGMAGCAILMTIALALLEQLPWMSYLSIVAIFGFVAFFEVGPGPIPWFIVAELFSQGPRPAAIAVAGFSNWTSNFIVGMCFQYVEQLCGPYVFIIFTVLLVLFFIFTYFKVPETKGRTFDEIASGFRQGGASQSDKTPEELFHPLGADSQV
SMILES,inhibition [1] [%],inhibition [2] [%],inhibition [3] [%]
Cc1cccc(-c2nn(-c3ccccc3)c3[nH]c(=O)c(CNC4CCCC4)cc23)c1,2.26,2.39,-0.29
O=C(Nc1cc(Cl)cc(Cl)c1)Nc1ccccc1C(=O)NC1CCCCC1,-0.12,-1.94,0.23
Cc1nnsc1C(=O)Nc1cccc(-c2csc(-c3nc4ccccc4[nH]3)c2)c1,2.53,3.19,1.45
CCOc1ccc(OCC)c(N2CCN(CCCCNC(=O)c3ccc(NC(=O)c4ccc(Cl)cc4)cc3)CC2)c1,3.44,3.28,3.45
CCCc1ccc(S(=O)(=O)NC2CCN(c3ccnc(Nc4ccc(F)cc4)n3)C2)cc1 (configuration not stated),0.73,0.26,1.48
CC(CN(C)C)C(=O)Nc1ccc(-c2cccc(-c3nc4ccccc4[nH]3)c2)cc1 (configuration not stated),5.14,4.81,8.05
Cc1cc(Nc2cccc(C(F)(F)F)c2)nc2ccc(NC(=O)c3ccc(=O)[nH]c3)cc12,-0.79,-0.69,-0.59
CC(=O)Nc1ncc(C(=O)Nc2cccc(-c3ccc(-c4nc5cc(C(F)(F)F)ccc5[nH]4)cc3)c2)s1,2.37,0.89,-0.63
Cc1cc(C)cc(N2C(N)=NC(N)=NC2(C)C)c1,7.13,5.93,5.97
CN1CCN(CCNc2c3ccccc3nc3c2ccc2ccccc23)CC1,84.6,88,81.5
O=C(CCc1ccccc1)NC(c1ccc(Cl)cc1)c1ccc2cccnc2c1O (configuration not stated),-0.41,1.91,3.42
CC(C)Nc1nc(NCCc2c[nH]cn2)nc(Nc2ccc(Oc3ccccc3)cc2)n1,2.08,2.71,-1.98
NC1CCCN(Cc2ccc(-c3cccc(-c4nc5ccccc5[nH]4)c3)cc2)C1 (configuration not stated),3.53,4.34,4.25
COc1ccc2c(c1)S(=O)(=O)N=C(N1CCCC1c1ccc(Cl)c(Cl)c1)N2C (configuration not stated),-1.4,-0.89,-1.05
Cc1ccccc1N1CCN(c2ccc(C(=O)Nc3ccccc3)cc2)CC1,-0.27,0.69,1.33
O=C(C=Cc1ccc(-c2nc3ccccc3[nH]2)cc1)NC1CCN(Cc2ccccc2)CC1,-1.19,1.99,5.3
COc1ccc(S(=O)(=O)NCCC2CCN(CCCCCNC(=O)C=Cc3ccc(Cl)c(Cl)c3)CC2)cc1,2.06,2.12,1.49
Oc1cc(NC[C@H]2CCC[C@@H]2NCc2cc(Br)cc(Br)c2)nc2ccccc12,2.99,4.07,3.27
CC(C)NCc1ccc(-c2cccc(-c3nc4cc(C(F)(F)F)ccc4[nH]3)c2)cc1,3.55,3.48,4.16
O=C(Nc1ccc(-c2nc3ccccc3[nH]2)cc1)c1cnc(Cl)c(Cl)c1,0.44,-0.34,2.62

SMILES,inhibition [1] [%],inhibition [2] [%],inhibition [3] [%]
COc1c(I)cc(Cc2cnc(N)nc2N)cc1I,6.68,4.23,2.6
CN1CCC(N2CCN(Cc3cccc(-c4ccc(-c5nc6cc(C(F)(F)F)ccc6[nH]5)cc4)c3)CC2)CC1,2.62,3.31,2.07
O=C(NC1CCN(CC2(c3ccccc3F)CCCC2)CC1)c1cc[nH]n1,4.33,1.54,1.89
Cc1ccc(Cn2c(N3CCC(C(=O)NCc4ccccn4)CC3)nc3ccccc32)cc1,4.09,4.68,7.97
Cc1noc(C)c1-c1cccc(CNCc2ccc(-c3cccc(-c4nc5cc(F)ccc5[nH]4)c3)cc2)c1,11.3,10.1,10.8
Cc1nc(-c2cccc3c(NC(=O)N4CCc5cc6nccc(N7CCN(C)CC7)c6cc54)cccc23)no1,1.15,-2.64,-0.68
COc1ccc2c(=NN=Cc3c(OC)ccc4ccccc34)cc(C)[nH]c2c1,2.05,2.99,4.08
O=C(Nc1ccc2c(c1)CCC2)c1cccc(CN2CCCN(Cc3cccc(O)c3)CC2)c1,1.77,-2.6,-0.46
CN(C)CCNCc1ccc(-c2ccc3c(Nc4ccc(Cl)cc4F)ccnc3c2)o1,1.23,0.82,-1.76
O=C(Nc1ccccc1Cl)c1cc2ccccc2cc1O,-2.32,-1.17,-0.43
CC(CN1CCN(C)CC1)C(=O)Nc1ccc(-c2cccc(-c3nc4cc(F)ccc4[nH]3)c2)cc1 (configuration not stated),2.46,2.1,5.11
CCCCNCc1ccc(-c2nc(CN(CCCn3ccnc3)C(=O)Nc3ccc(CC)cc3)cs2)cc1,7.74,6.29,6.91
Cc1cc(N)c2cc(NC(=O)/C=C/c3ccccc3Cl)ccc2n1,-4.75,0.57,-0.21
COc1ccccc1CCNc1nc(C)cc(N[C@@H](Cc2ccccc2)C(=O)NCc2cccs2)n1,2.42,2.49,0.42
O=C(Nc1cccc(-c2nn3ccccc3c2-c2ccnc(Nc3ccccc3)n2)c1)c1cc(F)ccc1F,4.48,2.05,-2.21
CC1CCCC(C)N1C[C@@H](O)CNS(=O)(=O)c1cccc(C(F)(F)F)c1 (some centres not stated),0.21,0.37,-0.01
CC(CCc1ccccc1)NCC(O)c1ccc2c3c(cccc13)C(=O)N2C (configuration not stated),1.56,0.34,-0.76
CCCNCc1ccc(-c2ccc(CN(Cc3cnc(C)cn3)C(=O)c3nn(-c4ccccc4)nc3C)cc2)nc1,2.69,0.9,-6.47
CCc1cccc2c(C#N)cn(CC(=O)NCCc3ccccc3)c12,6.99,9.88,9.25
